PubChem BioAssay (Tox21)
Records with an inconclusive call do not appear. The source made the active and inactive calls. Unless noted, the call rests on the fitted dose curve; in most records, active means well fitted curve in the direction sought with a large enough effect in the repeat runs; inconclusive means weak or mixed curves; inactive means no such curve, though single readings can be large; an effect the other way counts as inactive or inconclusive.

Columns and labels:
[1] = A CellTox Green Cytotoxicity Assay to monitor cytotoxicity in HepG2 cells - 8 hour (AID 1224890); further: nearly all actives have a fitted effect of over 45% in size
Method in brief: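 Real-time cytotoxicity: fluorescence of a cell-impermeant cyanine dye binding DNA of dead HepG2 cells, measured repeatedly (0–40 h) during compound exposure at 37 C. Cells seeded 600/well with reagent, dosed after 5 h.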

[2] = qHTS assay to identify small molecule antagonists of the estrogen receptor alpha (ER-alpha) signaling pathway using the BG1 cell line in the presence of 0.1 nM 17-beta-estradiol - cell viability counter screen (AID 1259241); further: nearly all actives have a fitted effect of over 40% in size
Method in brief: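 Live-cell protease activity (CellTiter-Fluor fluorescence, 30 min) was read in the same wells after VM7Luc4E2 cells had been exposed to compounds with 0.1 nM 17beta-estradiol for 22 hr at 37C.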

[3] = qHTS assay to identify small molecule antagonists of the androgen receptor (AR) signaling pathway using the MDA cell line in the presence of 0.5 nM R1881 - cell viability counter screen (AID 1259242); further: nearly all actives have a fitted effect of over 45% in size
Method in brief: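 Live-cell protease activity was measured by CellTiter-Fluor fluorescence after 30 min. Before that, MDA-kb2 MMTV-luciferase cells had 16 hr at 37C without CO2, exposed to test compounds and 0.5 nM R1881 final.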

[4] = molecular target: Estrogen receptor (Homo sapiens) (UniProt P03372); experiment: qHTS assay to identify small molecule antagonists of the estrogen receptor alpha (ER-alpha) signaling pathway using the BG1 cell line in the presence of 0.1 nM 17-beta-estradiol (AID 1259244); further: nearly all actives have a fitted effect of over 50% in size
Method in brief: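 Luciferase luminescence (ONE-Glo, 30 min at room temperature) was read after 22 hr at 37C exposure to compounds plus 17beta-estradiol at 0.1 nM final. Cells were VM7Luc4E2 with endogenous ER-alpha and an ERE-driven luciferase, pre-cultured 5 days in hormone-depleted medium.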

[5] = qHTS assay to identify small molecule phospholipidosis (PLD) inducers (AID 1259344; active means well fitted curve in the direction sought with a large enough effect; an effect the other way counts as inactive or inconclusive)
Method in brief: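 Accumulated phospholipid, stained red by LipidTOX during 24 h compound treatment of HepG2 cells at 37 C, is quantified from images as pit number and intensity, normalised per cell using Hoechst-stained nuclei.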

[6] = qHTS assay to identify small molecule HDAC inhibitors (AID 1259364); further: top concentration of the series differs between compounds; nearly all actives have a fitted effect of over 45% in size
Method in brief: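 Luminescence read after 30 min room-temperature HDAC-Glo incubation measures cellular class I/II HDAC activity. Compounds were applied for 2 hr at 37 C to HCT-116 wild-type cells seeded the day before.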

[7] = qHTS assay to identify small molecule HDAC inhibitors - cell viability counter screen (AID 1259365); further: series mostly up to about 92 µM; nearly all actives have a fitted effect of over 50% in size
Method in brief: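 HCT-116 (wild type), 1,500 cells/well, overnight 37C/5% CO2; compound in DMSO 2hr; CellTiter-Glo 30min RT; luminescence read.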

[8] = qHTS assay to identify small molecule agonists of the sonic hedgehog signaling (Shh) pathway - cell viability counter screen (AID 1259366); further: nearly all actives have a fitted effect of over 50% in size
Method in brief: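 CellTiter-Fluor fluorescence read-out, 1 hr at 37C, added after 23hr compound exposure. Cells: 3T3 Gli1-Luc, an NIH/3T3 clone with stably integrated Gli1-Luc reporter, plated 4hr before compound.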

[9] = qHTS assay to identify small molecule antagonists of the sonic hedgehog signaling (Shh) pathway - cell viability counter screen (AID 1259367); further: nearly all actives have a fitted effect of over 55% in size
Method in brief: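 CellTiter-Fluor signal in conditioned medium-stimulated 3T3 Gli1-Luc cells, 23 hr compound exposure, 37C.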

[10] = qHTS assay to identify small molecule agonists of the sonic hedgehog signaling (Shh) pathway (AID 1259368; calls by dose curve;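 further: NIH/3T3-derived 3T3Gli1-Luc cells carrying a stable Gli1-driven firefly luciferase reporter; series mostly up to about 92 µM; nearly all actives have a fitted effect of over 15% in size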)
Method in brief: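 Luminescence was read after 30 min at room temperature with luciferase reagent. Before that, 3T3Gli1-Luc cells (NIH/3T3 clone, stable Gli1-Luc reporter; 2,000/well) were exposed to compounds for 24 hr at 37C, 5% CO2, compounds being added 4 hr post-plating.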

[11] = molecular target: Estrogen receptor beta (Homo sapiens) (UniProt Q92731); experiment: qHTS assay to identify small molecule agonists of the estrogen receptor beta (ER-beta) signaling pathway (AID 1259377; active means well fitted activation curve with a large enough effect in the signal ratio in the repeat runs, not every such curve was filed as active; the % refers to the signal ratio)
Method in brief: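 Beta-lactamase reporter readout: fluorescence of LiveBLAzer B/G FRET substrate after 2 h at room temperature, following 16 h compound treatment of ER-beta-UAS-bla HEK293T cells at 37C in 2% charcoal-stripped FBS medium.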

[12] = qHTS assay to identify small molecule agonists of the androgen receptor (AR) signaling pathway in the presence of an antagonist - cell viability counter screen (AID 1259379);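 further: MDA-kb2 human breast cancer cells carrying an MMTV luciferase reporter; series mostly up to about 92 µM; nearly all actives have a fitted effect of over 25% in size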
Method in brief: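 Cytotoxicity counter-screen run in the same wells as the nilutamide-challenged (3.0 µM final) AR agonist assay in MDA-kb2 cells. Compounds tested at 15 concentrations for 16 h, 37 °C without CO2; CellTiter-Fluor fluorescence read.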

[13] = qHTS assay to identify small molecule agonists of the estrogen receptor beta (ER-beta) signaling pathway - cell viability counter screen (AID 1259380); further: nearly all actives have a fitted effect of over 30% in size
Method in brief: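 Cell viability counter screen: CellTiter-Glo luminescence (30 min, room temperature) measured in the same wells as the beta-lactamase readout, after 16 hr compound exposure at 37C of ER-beta-bla HEK293T cells in 2% charcoal-stripped FBS medium.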

[14] = qHTS assay to identify small molecule antagonists of the estrogen receptor beta (ER-beta) signaling pathway - cell viability counter screen (AID 1259382);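 further: HEK293T cells carrying ER-beta-UAS-bla reporter stimulated with estradiol; series mostly up to about 92 µM; nearly all actives have a fitted effect of over 55% in size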
Method in brief: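 Cytotoxicity was measured in the same wells by CellTiter-Glo luminescence after 30 min at room temperature. Cells were ER-beta-bla HEK293T in charcoal-stripped serum, given compound together with 1 nM E2 and incubated 16 h at 37C.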

[15] = molecular target: Estrogen receptor (Homo sapiens) (UniProt P03372); experiment: qHTS assay to identify small molecule agonists of the estrogen receptor alpha (ER-alpha) signaling pathway in the presence of an antagonist (AID 1259383; calls by dose curve; further: top concentration of the series differs between compounds; nearly all actives have a fitted effect of over 15% in size)
Method in brief: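 Agonist-mode confirmation run in the presence of 10.0nM (final) ICI-182,780 antagonist. The reporter was ERE-driven luciferase in VM7Luc4E2 cells, grown in charcoal-stripped serum. Cells were exposed to 15-concentration compound series for 22hr, then ONE-Glo luminescence was read.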

[16] = molecular target: Androgen receptor (Homo sapiens) (UniProt P10275); experiment: qHTS assay to identify small molecule antagonists of the androgen receptor (AR) signaling pathway using the MDA cell line in the presence of 0.5 nM R1881 (AID 1259243); further: nearly all actives have a fitted effect of over 50% in size
Method in brief: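 Luminescent reporter readout (ONE-Glo, 30 min, room temperature) after 16 hr co-treatment of MDA-kb2 cells with test compounds and 0.5 nM R1881 final, at 37C without CO2. The MMTV-driven luciferase responds to both AR and GR.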

[17] = qHTS assay to identify small molecule antagonists of the sonic hedgehog signaling (Shh) pathway (AID 1259369; calls by dose curve; further: nearly all actives have a fitted effect of over 45% in size)
Method in brief: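 Antagonist mode: compound added to 3T3 Gli1-Luc cells followed by conditioned-medium stimulation, 24 h at 37 C, 5% CO2. Inhibition taken as loss of Gli1-driven luciferase luminescence.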

[18] = molecular target: Androgen receptor (Homo sapiens) (UniProt P10275); experiment: qHTS assay to identify small molecule agonists of the androgen receptor (AR) signaling pathway in the presence of an antagonist (AID 1259381; calls by dose curve; further: nearly all actives have a fitted effect of over 15% in size)
Method in brief: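 Agonist-mode confirmation run against 3.0 uM final nilutamide: compounds titrated at 15 concentrations onto MDA-kb2 MMTV-luciferase reporter cells. Luminescence measured with ONE-Glo following 16 hr incubation, 37C, 0% CO2.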

[19] = qHTS assay to identify small molecule agonists or antagonists of the thyroid stimulating hormone receptor (TSHR) signaling pathway - wild type cell line counter screen (AID 1259384; calls by dose curve)
Method in brief: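 Counter screen in untransfected Hek293: compounds (15-point titration, triplicate) plus phosphodiesterase inhibitor Ro20-1724 added after 18 h plating; 30 min RT. Intracellular cAMP via competitive d2/cryptate immunoassay, 1 h incubation.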

[20] = molecular target: Estrogen receptor beta (Homo sapiens) (UniProt Q92731); experiment: qHTS assay to identify small molecule antagonists of the estrogen receptor beta (ER-beta) signaling pathway (AID 1259378; active means well fitted inhibition curve with a large enough effect in the signal ratio in the repeat runs, not every such curve was filed as active; the % refers to the signal ratio)
Method in brief: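 Antagonist mode: compounds added to beta-lactamase reporter HEK293T ER-beta-UAS cells stimulated with E2 (1nM final), 16 hr at 37C. LiveBLAzer B/G FRET substrate, 2 hours room temperature, fluorescence read-out.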

Measured: Potency

Chain of Estrogen receptor beta (Homo sapiens) (Q92731 whole entry, looked up): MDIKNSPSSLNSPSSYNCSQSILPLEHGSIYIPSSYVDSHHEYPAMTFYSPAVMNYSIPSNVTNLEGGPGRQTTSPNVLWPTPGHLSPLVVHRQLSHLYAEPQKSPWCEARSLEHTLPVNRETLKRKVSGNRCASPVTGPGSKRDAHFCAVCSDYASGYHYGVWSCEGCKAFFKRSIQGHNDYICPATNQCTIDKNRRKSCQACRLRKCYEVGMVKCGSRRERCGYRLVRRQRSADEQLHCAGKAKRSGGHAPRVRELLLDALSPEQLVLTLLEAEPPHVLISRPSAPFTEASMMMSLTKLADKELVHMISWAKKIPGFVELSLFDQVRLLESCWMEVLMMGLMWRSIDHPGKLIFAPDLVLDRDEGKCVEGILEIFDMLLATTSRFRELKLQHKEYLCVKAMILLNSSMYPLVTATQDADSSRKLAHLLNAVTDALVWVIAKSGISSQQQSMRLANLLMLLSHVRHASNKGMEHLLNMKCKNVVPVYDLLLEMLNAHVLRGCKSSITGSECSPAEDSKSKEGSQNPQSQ
Chain of Androgen receptor (Homo sapiens) (P10275 whole entry, looked up): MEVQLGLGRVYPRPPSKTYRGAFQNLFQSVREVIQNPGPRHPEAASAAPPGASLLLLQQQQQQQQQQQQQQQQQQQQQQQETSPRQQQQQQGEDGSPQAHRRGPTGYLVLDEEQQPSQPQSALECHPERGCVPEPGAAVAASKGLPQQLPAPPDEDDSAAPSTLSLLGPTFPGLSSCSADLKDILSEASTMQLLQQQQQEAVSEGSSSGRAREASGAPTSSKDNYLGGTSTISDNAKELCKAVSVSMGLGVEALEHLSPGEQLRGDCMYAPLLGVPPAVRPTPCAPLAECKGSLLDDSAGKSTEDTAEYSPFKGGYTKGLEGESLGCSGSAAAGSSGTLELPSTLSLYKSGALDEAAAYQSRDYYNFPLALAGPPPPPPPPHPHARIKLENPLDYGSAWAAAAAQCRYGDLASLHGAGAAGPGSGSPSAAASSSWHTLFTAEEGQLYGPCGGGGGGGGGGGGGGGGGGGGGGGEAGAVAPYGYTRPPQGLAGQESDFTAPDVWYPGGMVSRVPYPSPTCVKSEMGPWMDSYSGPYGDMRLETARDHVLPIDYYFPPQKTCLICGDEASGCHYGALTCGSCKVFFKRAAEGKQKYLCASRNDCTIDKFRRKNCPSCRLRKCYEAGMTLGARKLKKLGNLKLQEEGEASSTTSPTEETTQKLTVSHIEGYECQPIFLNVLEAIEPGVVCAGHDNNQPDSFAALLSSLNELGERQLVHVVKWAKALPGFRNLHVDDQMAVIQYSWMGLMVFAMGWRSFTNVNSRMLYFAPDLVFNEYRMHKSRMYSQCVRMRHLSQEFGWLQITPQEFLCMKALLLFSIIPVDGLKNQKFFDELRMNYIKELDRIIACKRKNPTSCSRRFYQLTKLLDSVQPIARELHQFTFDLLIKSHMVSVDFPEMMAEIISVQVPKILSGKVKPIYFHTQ
Chain of Estrogen receptor (Homo sapiens) (P03372 whole entry, looked up): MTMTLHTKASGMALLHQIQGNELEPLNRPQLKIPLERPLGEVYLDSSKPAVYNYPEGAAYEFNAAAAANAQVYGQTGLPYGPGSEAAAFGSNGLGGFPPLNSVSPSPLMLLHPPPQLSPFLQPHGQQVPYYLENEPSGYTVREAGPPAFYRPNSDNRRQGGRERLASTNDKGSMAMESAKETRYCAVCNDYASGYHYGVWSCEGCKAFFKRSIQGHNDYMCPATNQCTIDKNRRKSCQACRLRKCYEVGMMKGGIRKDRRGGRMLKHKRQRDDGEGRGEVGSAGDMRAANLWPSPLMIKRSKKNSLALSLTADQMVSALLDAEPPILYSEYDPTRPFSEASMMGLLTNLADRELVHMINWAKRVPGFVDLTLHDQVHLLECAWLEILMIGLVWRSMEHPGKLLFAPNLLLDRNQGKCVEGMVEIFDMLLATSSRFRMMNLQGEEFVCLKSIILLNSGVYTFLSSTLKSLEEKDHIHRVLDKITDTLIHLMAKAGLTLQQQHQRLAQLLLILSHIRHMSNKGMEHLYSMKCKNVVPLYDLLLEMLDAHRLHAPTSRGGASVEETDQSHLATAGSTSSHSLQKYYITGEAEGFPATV

CCC1(CC)C(=O)C=CNC1=O
inactive: [1] | [2] | [3] | [4] | [5] | [6] | [7] | [8] | [9] | [10] | [11] | [12] | [13] | [14] | [15]

O=S1(=O)OCCO1
inactive: [1] | [2] | [3] | [16] | [6] | [7] | [9] | [10] | [17] | [12] | [13] | [18] | [14] | [19]

CC(C)N(Cc1ccccc1)C(=O)C(C)(C)C
inactive: [1] | [2] | [3] | [16] | [6] | [7] | [8] | [9] | [10] | [17] | [11] | [20] | [12] | [13] | [18] | [14] | [19]

[O-][Br+2]([O-])O
inactive: [1] | [2] | [3] | [16] | [4] | [6] | [7] | [8] | [9] | [10] | [13] | [18] | [14] | [15] | [19]

CNC(=O)Oc1ccccc1C(C)C
inactive: [1] | [2] | [3] | [16] | [6] | [7] | [9] | [10] | [17] | [12] | [13] | [18] | [14] | [15] | [19]

COP(=O)(O)OC
inactive: [1] | [2] | [3] | [16] | [4] | [6] | [7] | [8] | [9] | [10] | [17] | [12] | [13] | [18] | [14] | [15] | [19]

CN(C)CCc1c[nH]c2cccc(OP(=O)(O)O)c12
inactive: [1] | [2] | [3] | [4] | [5] | [6] | [7] | [8] | [9] | [10] | [17] | [11] | [20] | [12] | [13] | [14] | [15]

Cc1ccc(S(=O)(=O)N[C@@H](CCCCN)C(=O)CCl)cc1
inactive: [1] | [2] | [3] | [16] | [4] | [5] | [6] | [7] | [8] | [9] | [10] | [17] | [11] | [12] | [13] | [18] | [14] | [15]

CCC1(c2ccccc2)C(=O)N(COC)C(=O)N(COC)C1=O
inactive: [1] | [2] | [3] | [16] | [5] | [6] | [7] | [8] | [9] | [10] | [17] | [12] | [13] | [18] | [14] | [19]
